Assay results reported in paper PMC11024108.

Key:
Experiment in all cases: cross-link between two proteins; cross-linking mass spectrometry
Histone H2B type 1-L = Histone H2B type 1-L (UniProt Q99880)
Histone H2B type 1-M = Histone H2B type 1-M (UniProt Q99879)
[1] = target: Large ribosomal subunit protein eL30 (UniProt P62888)
[2] = target: Actin-related protein 2/3 complex subunit 2 (UniProt Q9CVB6)
[3] = target: Large ribosomal subunit protein uL22 (UniProt Q9CPR4)
[4] = target: Large ribosomal subunit protein eL34 (UniProt Q9D1R9)
[5] = target: Large ribosomal subunit protein eL24 (UniProt Q8BP67)
[6] = target: L-lactate dehydrogenase B chain (UniProt P16125)
[7] = target: Actin, alpha cardiac muscle 1 (UniProt P68033)
Coronin-2B = target: T1, Coronin-2B (UniProt Q8BH44)
T1 sequence: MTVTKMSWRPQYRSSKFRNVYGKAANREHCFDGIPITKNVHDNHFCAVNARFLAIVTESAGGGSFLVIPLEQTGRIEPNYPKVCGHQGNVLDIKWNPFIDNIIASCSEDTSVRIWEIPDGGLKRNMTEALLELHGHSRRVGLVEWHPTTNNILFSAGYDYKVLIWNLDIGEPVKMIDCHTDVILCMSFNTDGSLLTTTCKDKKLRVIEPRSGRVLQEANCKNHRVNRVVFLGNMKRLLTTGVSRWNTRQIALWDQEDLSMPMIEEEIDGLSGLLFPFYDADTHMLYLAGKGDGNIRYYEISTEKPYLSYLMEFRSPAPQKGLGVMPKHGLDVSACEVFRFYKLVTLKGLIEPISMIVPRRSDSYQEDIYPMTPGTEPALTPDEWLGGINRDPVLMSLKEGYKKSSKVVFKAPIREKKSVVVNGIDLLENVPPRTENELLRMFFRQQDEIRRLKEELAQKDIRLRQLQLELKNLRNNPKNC

Myosin-10 = Myosin-10 (UniProt Q61879)
[8] = target: T2, Phosphatase and actin regulator 1 (UniProt Q2M3X8)
T2 sequence: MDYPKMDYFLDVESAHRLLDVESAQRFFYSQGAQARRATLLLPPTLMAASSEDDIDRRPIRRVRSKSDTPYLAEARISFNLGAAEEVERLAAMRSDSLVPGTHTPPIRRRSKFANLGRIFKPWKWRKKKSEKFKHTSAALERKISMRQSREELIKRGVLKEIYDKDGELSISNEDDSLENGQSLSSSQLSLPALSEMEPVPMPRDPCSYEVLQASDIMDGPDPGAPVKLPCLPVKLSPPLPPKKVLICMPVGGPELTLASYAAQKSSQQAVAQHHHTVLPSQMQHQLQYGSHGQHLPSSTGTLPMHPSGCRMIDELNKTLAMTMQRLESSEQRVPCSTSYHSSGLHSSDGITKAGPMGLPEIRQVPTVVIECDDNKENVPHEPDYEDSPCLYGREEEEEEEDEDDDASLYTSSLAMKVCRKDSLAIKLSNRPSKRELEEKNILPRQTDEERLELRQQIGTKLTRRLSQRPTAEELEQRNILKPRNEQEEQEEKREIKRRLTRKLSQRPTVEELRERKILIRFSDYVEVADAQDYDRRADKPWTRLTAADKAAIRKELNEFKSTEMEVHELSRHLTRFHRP

Synaptopodin = target: T3, Synaptopodin (UniProt Q8CC35)
T3 sequence: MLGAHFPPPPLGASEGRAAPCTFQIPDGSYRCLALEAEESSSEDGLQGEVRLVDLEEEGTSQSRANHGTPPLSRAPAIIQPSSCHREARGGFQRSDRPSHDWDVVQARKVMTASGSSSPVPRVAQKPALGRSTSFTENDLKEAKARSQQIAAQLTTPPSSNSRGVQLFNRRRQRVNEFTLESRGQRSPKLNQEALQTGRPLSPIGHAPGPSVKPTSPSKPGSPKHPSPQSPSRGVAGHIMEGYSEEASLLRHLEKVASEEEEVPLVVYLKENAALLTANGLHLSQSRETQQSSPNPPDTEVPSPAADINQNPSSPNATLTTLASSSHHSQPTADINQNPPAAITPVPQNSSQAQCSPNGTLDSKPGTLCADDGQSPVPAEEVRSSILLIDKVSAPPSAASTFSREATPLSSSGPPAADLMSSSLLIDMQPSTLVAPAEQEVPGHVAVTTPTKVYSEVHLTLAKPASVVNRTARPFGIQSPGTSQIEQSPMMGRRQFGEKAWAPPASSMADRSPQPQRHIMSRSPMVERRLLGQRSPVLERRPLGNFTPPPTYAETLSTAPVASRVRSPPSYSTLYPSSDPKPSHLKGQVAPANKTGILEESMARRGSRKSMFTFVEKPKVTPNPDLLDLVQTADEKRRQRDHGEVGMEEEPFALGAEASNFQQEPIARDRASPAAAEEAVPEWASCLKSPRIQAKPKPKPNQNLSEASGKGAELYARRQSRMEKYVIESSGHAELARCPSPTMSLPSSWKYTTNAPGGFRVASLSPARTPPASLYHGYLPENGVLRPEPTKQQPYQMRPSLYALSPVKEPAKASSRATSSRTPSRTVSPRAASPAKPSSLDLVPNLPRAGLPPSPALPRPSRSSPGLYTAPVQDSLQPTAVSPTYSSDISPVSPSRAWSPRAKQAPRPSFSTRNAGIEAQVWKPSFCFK

Tropomodulin-2 = target: T4, Tropomodulin-2 (UniProt Q9JKK7)
T4 sequence: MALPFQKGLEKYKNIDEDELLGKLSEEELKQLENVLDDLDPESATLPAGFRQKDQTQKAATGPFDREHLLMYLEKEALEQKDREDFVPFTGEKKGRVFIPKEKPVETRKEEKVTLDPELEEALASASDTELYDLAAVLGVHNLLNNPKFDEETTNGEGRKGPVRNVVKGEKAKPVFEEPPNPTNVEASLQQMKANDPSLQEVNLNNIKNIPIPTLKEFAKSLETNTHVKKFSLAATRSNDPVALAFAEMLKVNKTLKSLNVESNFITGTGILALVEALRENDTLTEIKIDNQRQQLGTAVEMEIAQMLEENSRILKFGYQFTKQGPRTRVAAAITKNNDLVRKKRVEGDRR

Twinfilin-1 = Twinfilin-1 (UniProt Q91YR1)
Twinfilin-2 = target: T5, Twinfilin-2 (UniProt Q9Z0P5)
T5 sequence: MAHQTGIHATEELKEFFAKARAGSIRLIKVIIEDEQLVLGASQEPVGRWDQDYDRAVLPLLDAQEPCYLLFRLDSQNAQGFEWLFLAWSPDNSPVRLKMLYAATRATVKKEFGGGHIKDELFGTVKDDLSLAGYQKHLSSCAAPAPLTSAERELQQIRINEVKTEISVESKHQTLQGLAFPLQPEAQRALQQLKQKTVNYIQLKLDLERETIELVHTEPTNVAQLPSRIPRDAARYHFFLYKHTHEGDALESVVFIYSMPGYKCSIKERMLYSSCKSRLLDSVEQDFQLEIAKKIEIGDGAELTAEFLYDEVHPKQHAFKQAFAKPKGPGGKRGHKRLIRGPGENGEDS

Unconventional myosin-Va = Unconventional myosin-Va (UniProt Q99104)
[9] = target: Large ribosomal subunit protein eL27 (UniProt P61353)
[10] = target: Large ribosomal subunit protein eL42 (UniProt P83881)
[11] = target: Large ribosomal subunit protein bL17m (UniProt Q9NRX2)
[12] = target: AP-2 complex subunit beta (UniProt Q9DBG3)
Chain of AP-2 complex subunit beta (Q9DBG3 whole entry, one chain of several): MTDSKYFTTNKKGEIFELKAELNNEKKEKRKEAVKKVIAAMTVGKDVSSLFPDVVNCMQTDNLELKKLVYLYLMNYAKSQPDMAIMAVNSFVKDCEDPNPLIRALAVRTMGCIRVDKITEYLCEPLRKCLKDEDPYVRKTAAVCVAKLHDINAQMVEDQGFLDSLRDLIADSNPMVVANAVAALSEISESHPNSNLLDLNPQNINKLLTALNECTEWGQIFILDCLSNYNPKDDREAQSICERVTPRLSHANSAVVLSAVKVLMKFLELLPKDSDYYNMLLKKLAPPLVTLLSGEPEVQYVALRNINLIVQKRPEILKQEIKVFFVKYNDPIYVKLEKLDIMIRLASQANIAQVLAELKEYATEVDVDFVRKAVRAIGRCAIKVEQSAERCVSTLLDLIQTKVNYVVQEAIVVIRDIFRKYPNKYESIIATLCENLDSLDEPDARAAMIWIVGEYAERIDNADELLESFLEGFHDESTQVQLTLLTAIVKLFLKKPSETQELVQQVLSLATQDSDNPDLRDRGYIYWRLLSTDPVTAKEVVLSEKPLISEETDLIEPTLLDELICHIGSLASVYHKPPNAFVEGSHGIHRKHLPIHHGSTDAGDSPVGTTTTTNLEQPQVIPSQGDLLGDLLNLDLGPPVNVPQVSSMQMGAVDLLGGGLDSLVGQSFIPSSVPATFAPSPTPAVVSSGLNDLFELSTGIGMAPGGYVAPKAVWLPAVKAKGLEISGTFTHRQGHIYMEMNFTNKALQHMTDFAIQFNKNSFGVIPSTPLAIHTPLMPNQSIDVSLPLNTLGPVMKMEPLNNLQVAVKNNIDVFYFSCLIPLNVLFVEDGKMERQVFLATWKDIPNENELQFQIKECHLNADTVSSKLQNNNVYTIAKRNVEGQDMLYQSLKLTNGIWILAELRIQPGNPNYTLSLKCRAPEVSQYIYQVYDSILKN

[13] = target: Actin-related protein 2/3 complex subunit 5 (UniProt Q9CPW4)
[14] = target: Actin-related protein 2/3 complex subunit 5-like protein (UniProt Q9D898)
[15] = target: Actin-related protein 2/3 complex subunit 3 (UniProt Q9JM76)

Chain of AP-2 complex subunit sigma, P62743 (P62743 whole entry, one chain of several): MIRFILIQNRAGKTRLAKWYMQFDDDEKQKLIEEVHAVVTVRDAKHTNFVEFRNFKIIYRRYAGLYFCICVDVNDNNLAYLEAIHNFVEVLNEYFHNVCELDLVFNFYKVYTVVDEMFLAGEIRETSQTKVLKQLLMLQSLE

Histone H2A type 1-J, Q99878
listed as a hit (Histone H2B type 1-L): yes | listed as a hit (Histone H2B type 1-M): yes

Large ribosomal subunit protein eL43, P61513
listed as a hit [1]: yes

Actin-related protein 3, Q99JY9
listed as a hit [2]: yes

Large ribosomal subunit protein eL31, P62900
listed as a hit [3]: yes

Large ribosomal subunit protein eL8, P12970
listed as a hit [4]: yes

Small ribosomal subunit protein eS6, P62754
listed as a hit [5]: yes

L-lactate dehydrogenase A chain, P06151
listed as a hit [6]: yes

Actin, cytoplasmic 1, P60710
listed as a hit [7]: yes | listed as a hit (Coronin-2B): yes | listed as a hit (Myosin-10): yes | listed as a hit [8]: yes | listed as a hit (Synaptopodin): yes | listed as a hit (Tropomodulin-2): yes | listed as a hit (Twinfilin-1): yes | listed as a hit (Twinfilin-2): yes | listed as a hit (Unconventional myosin-Va): yes

Histone H3.2, Q71DI3
listed as a hit (Histone H2B type 1-L): yes | listed as a hit (Histone H2B type 1-M): yes

Large ribosomal subunit protein eL34, P49207
listed as a hit [9]: yes | listed as a hit [1]: yes

Histone H2B type 1-C/E/F/G/I, P62807
listed as a hit (Histone H2B type 1-L): yes | listed as a hit (Histone H2B type 1-M): yes

Large ribosomal subunit protein uL5, P62913
listed as a hit [10]: yes

Large ribosomal subunit protein bL32m, Q9BYC8
listed as a hit [11]: yes

AP-2 complex subunit sigma, P62743
listed as a hit [12]: yes

Actin-related protein 2/3 complex subunit 4, P59999
listed as a hit [13]: yes | listed as a hit [14]: yes

Actin-related protein 2, P61161
listed as a hit [2]: yes | listed as a hit [15]: yes
